In PubChem BioAssay AID1745848 (National Center for Advancing Translational Sciences (NCATS), 2022):
Screen size: about 2,100 compounds; about 940 (45%) were called active. About 48% were inconclusive and are not listed. The call rests on the fitted dose curve; in most records, active means well fitted inhibition curve with a large enough effect; inconclusive means small, poorly fitted or top-dose-only effect; inactive means no such curve, though single readings can be large or run the other way. The set was probably picked from earlier hits. The list shows a part of the results.
Potency means the concentration at half of the fitted maximal effect.

Assay: Confirmatory qHTS for Inhibitors of ATXN expression; further: nearly all actives have a fitted effect of over 65% in size;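 on activity change, negative = inhibition: 0% = DMSO vehicle wells and -100% = medium-only wells without cells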
Settings: ATXN2-luciferase reporter cells, luminescence, 24 h; series mostly up to 11.5 µM; activity change, negative = inhibition: at the top concentration
In short: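 Cells carrying ATXN2-luciferase reporter exposed 24 h at 37 C to compound. Viability then read by CellTiter-Fluor (25 uM GF-AFC, 30 min), followed by SteadyGlo luminescence; medium-only wells set 100% inhibition.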
For `C=CCc1cccc(/C=N/NC(=O)CNc2ccccc2OC)c1O`, the Potency was 5.01 µM (active).
In the case of `Cc1cnc(NC(=O)C2CC(=O)N(c3cccc(Cl)c3)C2)s1` (stereo unspecified), the Potency is reported as 0.112 µM (active).
With `COc1ccc(/C(C)=N/NC(=O)c2cccc(S(=O)(=O)N3CCCC3)c2)c(O)c1` the Potency was 3.55 µM (active).
With `O=C(Oc1c(CN2CCOCC2)cc(Cl)c2cccnc12)c1ccccc1` the Potency was 3.55 µM (active).
With `COc1ccccc1CNc1nc(NCc2cccc(OC)c2OC)c2sccc2n1` the Potency was 25.1 µM (active).
With `COc1ccc(NS(=O)(=O)c2ccc(C(=O)Nc3c(C)n(C)n(-c4ccccc4)c3=O)cc2)cc1` the “activity change, negative = inhibition” value was -4.47% (inactive).
For `O=c1nc(N/N=C/c2ccccn2)cn[nH]1`, the Potency was 28.2 µM (active).
With `CCN(CC)CCC(=O)Nc1cccc2c1C(=O)c1ccccc1C2=O` the Potency was 1.58 µM (active).
With `CN(C)CCNc1ncnc2c1sc1nc(N3CCOCC3)c3c(c12)CC(C)(C)SC3` the Potency was 15.8 µM (active).
In the case of `CC(=O)N(C1=C(Cl)C(=O)c2ccccc2C1=O)C1CCCCC1`, the Potency is reported as 8.91 µM (active).
In the case of `CSc1nc(-c2ccc(Cl)cc2)nc(N)c1C#N`, the Potency is reported as 2.82 µM (active).
With `Cn1c(-[n+]2c(-c3ccccc3)cc(-c3ccccc3)cc2-c2ccccc2)nc2c([N+](=O)[O-])cccc21` the “activity change, negative = inhibition” value was -13.5% (inactive).
In the case of `Cc1cc(Oc2ccc(Cl)cc2)nc(-c2ccccn2)n1`, the “activity change, negative = inhibition” value is reported as -20.3% [at 57.5 µM] (inactive).
With `O=C(N/N=C/c1ccccc1O)C1SCCCS1` the Potency was 14.1 µM (active).
With `Cc1cc2c(c(/C=C/C(=O)c3ccccc3)c1)OC1(C=C2)Oc2ccccc2C(=O)N1C` (stereo unspecified) the Potency was 25.1 µM (active).
For `Cc1cccc(/C=C/C(=O)c2ccc([N+](=O)[O-])o2)c1`, the Potency was 3.16 µM (active).
For `OC(c1ccccc1)(c1nc(/C=C/c2ccc(C(F)(F)F)cc2)cs1)C(F)(F)F` (stereo unspecified), the Potency was 35.5 µM (active).
For `CC[n+]1c(C=C2C=C(C)OC(C)=C2)sc2ccccc21`, the Potency was 6.31 µM (active).
With `NC(=Nc1nc(-c2ccccn2)cc2ccccc12)c1ccccn1` the Potency was 0.0562 µM (active).
With `CC(=O)NC(C)c1cc(Cl)c2cccnc2c1O` (stereo unspecified) the Potency was 3.98 µM (active).
For `Cn1nnnc1Sc1ncnc2scc(Br)c12`, the Potency was 28.2 µM (active).
For `CN(C)CCNC(=O)c1ccc(Cl)c2cc3ccccc3nc12`, the Potency was 6.31 µM (active).
In the case of `O=C(c1ccoc1)N1CCN(c2cc(-c3ccco3)nc3cc(-c4ccccc4)nn23)CC1`, the Potency is reported as 25.1 µM (active).
In the case of `CCc1ccc(NC(=O)COc2ccc(/C=C(/C#N)c3nc4ccccc4[nH]3)cc2OC)cc1`, the Potency is reported as 3.55 µM (active).
In the case of `O=C(CSc1n[nH]c(-c2ccccn2)n1)Nc1cccc(Cl)c1`, the Potency is reported as 3.55 µM (active).
For `O=C(NCC1CCCO1)c1cccc(Oc2ccc([N+](=O)[O-])cc2Cl)c1` (stereo unspecified), the “activity change, negative = inhibition” value was -23.8% (inactive).
With `NNC(=O)c1sc2cc(C(F)(F)F)cnc2c1-c1cccs1` the Potency was 28.2 µM (active).
With `CCCCC(=O)NC(c1ccccc1)c1ccc2cccnc2c1O` (stereo unspecified) the Potency was 2.82 µM (active).
In the case of `O=C(NNC(=O)C(c1ccccc1)c1ccccc1)c1ccccn1`, the Potency is reported as 3.16 µM (active).
In the case of `Cc1noc2ncnc(N3CCN(c4cccc(Cl)c4)CC3)c12`, the Potency is reported as 11.2 µM (active).
For `CN1C/C(=C/c2cccnc2)C(=O)/C(=C/c2cccnc2)C1`, the “activity change, negative = inhibition” value was 1.08% (inactive).
With `COc1cc(C=CC(=O)c2cc(OC)c(OC)c(OC)c2)cc(OC)c1OC` the Potency was 8.91 µM (active).
In the case of `CCn1c2ccccc2c2cc(C3C(C#N)=C(N)Oc4n[nH]c(COC)c43)ccc21` (stereo unspecified), the Potency is reported as 2.82 µM (active).
In the case of `Oc1cccc(C(Nc2nccs2)c2ccc3cccnc3c2O)c1` (stereo unspecified), the Potency is reported as 2.51 µM (active).
For `N/C(=C\C(=O)c1cc(Cl)ccc1O)C(Cl)(Cl)Cl`, the Potency was 3.16 µM (active).
In the case of `O=C(Nc1ccccc1Cl)N1CCCN(c2nc(-c3ccccc3)ns2)CC1`, the Potency is reported as 15.8 µM (active).
For `CCn1c2ccccc2c2cc(NC(=O)COC(=O)Cc3cn4ccsc4n3)ccc21`, the Potency was 1.26 µM (active).
For `O=C1C=C(Nc2ccccc2O)c2ccccc2C1=O`, the Potency was 12.6 µM (active).
With `COc1cnc(-c2ccccn2)nc1Oc1ccc(Cl)c2ccccc12` the Potency was 3.16 µM (active).
With `c1ccc(Cn2c(-c3ccccc3)c[n+]3c2SCCC3)cc1` the “activity change, negative = inhibition” value was -25.9% [at 57.5 µM] (inactive).
For `CC(SC(C)C(=O)NN=Cc1cccc(Cl)c1)C(=O)NN=Cc1cccc(Cl)c1` (stereo unspecified), the “activity change, negative = inhibition” value was -31.9% (inactive).
In the case of `Cc1ccc(O)c(CNCCNCc2cc(C)ccc2O)c1`, the Potency is reported as 14.1 µM (active).
For `CC1CCCCC1NC(=O)/C(C#N)=C/C=C/c1ccccc1[N+](=O)[O-]` (stereo unspecified), the Potency was 3.16 µM (active).
With `O=C(N/N=C/c1cc(Br)cc(Cl)c1O)c1ccc2c(c1)OCO2` the Potency was 3.98 µM (active).
With `Cc1ccc(-c2nc3ccc(Cl)cn3c2CC(C)(C)C)cc1` the “activity change, negative = inhibition” value was -10.7% (inactive).
For `COc1cc([C@@H]2c3cc4c(cc3[C@@H](O[C@@H]3O[C@@H]5CO[C@@H](C)O[C@H]5[C@H](O)[C@H]3O)[C@H]3COC(=O)[C@H]23)OCO4)cc(OC)c1O`, the Potency was 0.631 µM (active).
For `O=C(CSc1nnc(-c2ccc(Br)cc2)o1)Nc1cccc(C(=O)O)c1`, the Potency was 3.16 µM (active).
With `Cn1nccc1C(=O)N1CCCC(C(=O)c2cccc3ccccc23)C1` (stereo unspecified) the “activity change, negative = inhibition” value was -6.41% [at 57.5 µM] (inactive).
In the case of `CCCCC(=O)NC(c1ccc(N(C)C)cc1)c1ccc2cccnc2c1O` (stereo unspecified), the Potency is reported as 1.26 µM (active).
In the case of `C/C(=C\C(=O)c1ccc(Br)cc1)NNC(=O)c1ccc(O)cc1`, the Potency is reported as 14.1 µM (active).
In the case of `COc1cc2c3nnc(-c4ccc(F)cc4)c-3cn(Cc3ccccc3F)c2cc1OC`, the Potency is reported as 2 µM (active).
In the case of `CCN1CCN(C(c2ccc(C(F)(F)F)cc2)c2ccc3cccnc3c2O)CC1` (stereo unspecified), the Potency is reported as 3.55 µM (active).
In the case of `CC(=O)C(C(C)=O)c1c(Cl)c(O)c(O)c2c(C(=O)c3ccccc3)coc12`, the Potency is reported as 5.62 µM (active).
In the case of `Cc1ccc2nc(-c3ccccn3)c(NC3CCCC3)n2c1`, the “activity change, negative = inhibition” value is reported as -29.6% (inactive).
In the case of `CCN1CC2=C(OC(N)=C(C#N)C2c2cccs2)/C(=C\c2cccs2)C1` (stereo unspecified), the “activity change, negative = inhibition” value is reported as -3.24% (inactive).
For `COc1ccc(NC(=O)c2cc(-c3cc(Cl)ccc3OC)n[nH]2)cc1OC`, the Potency was 0.631 µM (active).
In the case of `Cc1ccc(/C=C2/SC(=S)N(CCCC(=O)Nc3cc([N+](=O)[O-])ccc3O)C2=O)cc1`, the Potency is reported as 31.6 µM (active).
With `CCOc1ccc(CCNC(=O)c2ccc(OCc3c(C)noc3C)cc2)cc1OCC` the “activity change, negative = inhibition” value was -13.2% (inactive).
In the case of `COC(=O)c1cn(NC(=O)c2cc([N+](=O)[O-])ccc2F)c(=O)c2ccccc12`, the Potency is reported as 2 µM (active).
For `Cc1cc(C)n(-c2ccc(C(=O)N3CCN(S(=O)(=O)c4cccc(Br)c4)CC3)cc2)n1`, the “activity change, negative = inhibition” value was -11.3% (inactive).
For `COc1ccc(-c2csc(N(CCCN(C)C)C(=O)c3ccccc3Cl)n2)cc1`, the Potency was 3.16 µM (active).
In the case of `NS(=O)(=O)c1ccc(CCNc2nn3c(-c4cccc(OC(F)(F)F)c4)cnc3s2)cc1`, the Potency is reported as 3.55 µM (active).
In the case of `O=c1c2c(-c3ccccc3)csc2nc2c3ccccc3c(NCCN3CCOCC3)nn12`, the Potency is reported as 3.16 µM (active).
In the case of `O=C(N/N=C/c1ccccc1O)C1CC(=O)N(c2ccc(F)cc2)C1` (stereo unspecified), the Potency is reported as 3.55 µM (active).
With `COc1cc(NC(=O)c2cccc3c(-c4cccnc4)coc23)cc(OC)c1OC` the Potency was 3.55 µM (active).
In the case of `N#Cc1c(N)n(C2OC(CO)C(O)C2O)c2ncnc(N)c12` (stereo unspecified), the Potency is reported as 0.398 µM (active).
In the case of `O=C(COc1ccc(Cl)cc1)N/N=C/c1cccc2cccnc12`, the Potency is reported as 25.1 µM (active).
With `O=C(CCN1C(=O)C2CC=CCC2C1=O)Nc1nc(-c2ccc(F)c(F)c2)cs1` (stereo unspecified) the “activity change, negative = inhibition” value was -4.12% [at 57.5 µM] (inactive).
In the case of `Cc1cc(Cl)c(C(=O)Nc2cccc(C(F)(F)F)c2)c(C)n1`, the Potency is reported as 11.2 µM (active).
With `O=S(=O)(Nc1cccc2cccnc12)c1ccccc1` the Potency was 1.58 µM (active).
With `Cn1cc(SCC(=O)Nc2nc3ccccc3s2)c2ccccc21` the Potency was 3.16 µM (active).
In the case of `O=C(Nc1cccc2c1CCCC2)c1cc([N+](=O)[O-])ccc1Cl`, the Potency is reported as 15.8 µM (active).
With `O=C(/C=C/c1ccco1)Oc1cc(Br)cc(/C=N/NC(=O)c2ccccc2O)c1` the Potency was 0.447 µM (active).
For `O=S(=O)(c1ccc(Cl)cc1)N1CCN(Cc2ccc(O)c3ncccc23)CC1`, the Potency was 3.55 µM (active).
With `CCOC(=O)c1c(NC(=O)C(Sc2ccccc2)c2ccccc2)sc(C(=O)N(C)C)c1C` (stereo unspecified) the Potency was 25.1 µM (active).
For `CC(=O)Oc1ccc(N(C(C)=O)S(=O)(=O)c2ccc(C)cc2)c2ccccc12`, the Potency was 3.16 µM (active).
With `CN1CCN(C(c2ccc(C(F)(F)F)cc2)c2ccc3cccnc3c2O)CC1` (stereo unspecified) the Potency was 7.94 µM (active).
For `Cn1c(=O)c2c(nc(SCCN3CCOCC3)n2Cc2cccc3ccccc23)n(C)c1=O`, the “activity change, negative = inhibition” value was -12.7% (inactive).
With `COc1cc(-c2cnc3c(NC=O)cc(-c4cccc(C(F)(F)F)c4)cn23)cc(OC)c1OC` the Potency was 12.6 µM (active).
With `Cc1[nH]c(-c2ccc(F)cc2)cc1C(=O)N1CCN(c2ccc(Cl)cc2)CC1` the Potency was 25.1 µM (active).
In the case of `COc1ccc(C(=O)Nn2c(SCC(=O)c3ccccc3)nc3ccccc3c2=O)cc1`, the Potency is reported as 15.8 µM (active).
With `COc1cc(OC)c(OC)cc1/C=C1\CCC/C(=C\c2cc(OC)c(OC)cc2OC)C1=O` the Potency was 3.98 µM (active).
In the case of `CC[C@]12c3[nH]c4ccc(Cl)cc4c3CCN1C(=O)[C@@H](CC(=O)NCC13CC4CC(CC(C4)C1)C3)C[C@@H]2C(=O)N1CCN(C(=O)c2ccco2)CC1`, the Potency is reported as 3.55 µM (active).
In the case of `O=C(CSCc1ccc(Cl)cc1)Nc1cc([N+](=O)[O-])ccc1O`, the “activity change, negative = inhibition” value is reported as -3.54% (inactive).
In the case of `Cc1ccccc1C(=O)N1CCN(c2ccc(NC(=O)c3ccc4c(c3)OCCO4)cc2)CC1`, the Potency is reported as 3.98 µM (active).
In the case of `Cc1ccc(-c2cc(C(=O)NCCCN3CCOCC3)no2)cc1`, the Potency is reported as 7.94 µM (active).
In the case of `CC(C)CCn1c(N)c(S(=O)(=O)c2cccs2)c2nc3ccccc3nc21`, the Potency is reported as 3.16 µM (active).
In the case of `Cc1cc(OCC(=O)NC(C)c2ccccc2)ccc1[N+](=O)[O-]` (stereo unspecified), the “activity change, negative = inhibition” value is reported as -13.6% (inactive).
With `O=C(Nc1c(Cl)cccc1Cl)Oc1cccc2cccnc12` the Potency was 10 µM (active).
In the case of `CC(C)(CO)NCc1c(OCc2ccc(Cl)cc2)ccc2ccccc12`, the Potency is reported as 14.1 µM (active).
In the case of `O=C1N/C(=N/N=C/c2ccccc2O)SC1Cc1ccc(F)cc1` (stereo unspecified), the Potency is reported as 15.8 µM (active).
For `Cc1nn(-c2ccccc2)c2nc(-c3cccs3)cc(C(=O)NN)c12`, the Potency was 14.1 µM (active).
In the case of `COc1ccc(/C=N/NC(=O)c2cccc([N+](=O)[O-])c2)c2ccccc12`, the Potency is reported as 3.16 µM (active).
With `O=C(Nc1nc(-c2ccccn2)cs1)c1ccco1` the Potency was 4.47 µM (active).
With `Cc1cc(C)n(CCC(=O)N/N=C/c2ccc(O)cc2O)n1` the Potency was 3.16 µM (active).
With `CCOCCn1ccc2c(OCC(=O)Nc3ccc(OC)c(OC)c3)cccc2c1=O` the “activity change, negative = inhibition” value was -16.3% (inactive).
